{
  "source": "the antibiotic and cytotoxicity screens of Wong et al. (2023)",
  "note": "Screen size: about 39,000 compounds; about 3,300 (8.5%) were called active. The sample as a whole holds a higher share of actives than the screen did.",
  "data": [
    {"tested_on": "HepG2", "assay": "cytotoxicity call (relative viability < 0.9)", "conditions": "10 µM", "values": [
      {"smiles": "CN1CCN(C(=O)C[C@@H]2CC[C@H]3[C@@H](COC[C@H](O)CN3CC3CCCC3)O2)CC1", "cytotoxicity call": "inactive"},
      {"smiles": "C[C@H](NC(=O)C[C@H]1C[C@@H]2c3cc(NC(=O)Nc4ccc(C(F)(F)F)cc4)ccc3O[C@@H]2[C@H](CO)O1)c1ccccc1", "cytotoxicity call": "inactive"},
      {"smiles": "C[C@@H]1CN([C@@H](C)CO)C(=O)Cc2cc(NS(=O)(=O)c3ccc(Cl)cc3)ccc2O[C@H]1CN(C)Cc1ccc(Cl)c(Cl)c1", "cytotoxicity call": "inactive"},
      {"smiles": "N=C(NO)C(=O)Nc1ccccc1", "cytotoxicity call": "inactive"},
      {"smiles": "C[C@@H]1CN([C@@H](C)CO)C(=O)Cc2cc(NC(=O)Nc3ccc(C(F)(F)F)cc3)ccc2O[C@@H]1CN(C)C(=O)NC1CCCCC1", "cytotoxicity call": "active"},
      {"smiles": "CC(=O)N1CCN(CC(=O)NS(=O)(=O)c2ccccc2)CC1", "cytotoxicity call": "inactive"},
      {"smiles": "C[C@H](CO)N1C[C@H](C)[C@H](CN(C)Cc2ccc(C(=O)Nc3ccccc3N)cc2)Oc2ccc(NS(=O)(=O)c3cn(C)cn3)cc2C1=O", "cytotoxicity call": "inactive"},
      {"smiles": "COc1ccc(-c2nc(N3CCOCC3)c3sc(CN(C)c4ncc(C(=O)NO)cn4)cc3n2)cn1", "cytotoxicity call": "active"},
      {"smiles": "Nc1ncnc2c1ncn2[C@H]1C[C@H](O)[C@@H](CO)O1", "cytotoxicity call": "inactive"},
      {"smiles": "O=C(Nc1ccc(C(F)(F)F)cc1)Nc1cccc(Cl)c1", "cytotoxicity call": "active"},
      {"smiles": "Cc1ccc(S(=O)(=O)Nc2cccc3c2O[C@H](CN(C)S(=O)(=O)c2c(C)noc2C)[C@@H](C)CN([C@H](C)CO)C3=O)cc1", "cytotoxicity call": "inactive"},
      {"smiles": "Cc1ccc(S(=O)(=O)Nc2cccc3c2O[C@H](CN(C)Cc2ccc(Oc4ccccc4)cc2)[C@@H](C)CN([C@@H](C)CO)C3=O)cc1", "cytotoxicity call": "inactive"},
      {"smiles": "C[C@@H]1CCCCO[C@@H](CN(C)Cc2ccncc2)[C@@H](C)CN([C@@H](C)CO)C(=O)c2cc(NC(=O)Cc3ccccc3)ccc2O1", "cytotoxicity call": "inactive"},
      {"smiles": "C[C@H]1CN([C@@H](C)CO)C(=O)CCCn2cc(nn2)CO[C@H]1CN(C)C(=O)c1ccc(N2CCN(C)CC2)cc1", "cytotoxicity call": "inactive"},
      {"smiles": "CC(C)(CO)Nc1ncnc(N)c1[N+](=O)[O-]", "cytotoxicity call": "inactive"},
      {"smiles": "C[C@@H]1CN([C@H](C)CO)C(=O)c2cc(NC(=O)NC3CCCCC3)ccc2O[C@@H](C)CCCCO[C@H]1CN(C)S(=O)(=O)c1ccc(Cl)cc1", "cytotoxicity call": "active"},
      {"smiles": "CCC(=O)N[C@@H]1CC[C@@H](CC(=O)OC)O[C@H]1CO", "cytotoxicity call": "inactive"},
      {"smiles": "C[C@@H]1CN([C@H](C)CO)C(=O)c2cc(NC(=O)CCC(F)(F)F)ccc2O[C@@H]1CN(C)Cc1ccc(-c2ccccc2)cc1", "cytotoxicity call": "inactive"}
    ]}
  ]
}
